Measured values published in PubChem BioAssay AID485346 (Sanford-Burnham Center for Chemical Genomics, 2010).
In all, about 330,000 compounds went through this assay and about 10,000 (3%) were called active. What follows is part of a selection rich in actives, with near analogues and random picks from the rest. A number with no mark means an inactive call.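 Rule for the calls: active = inhibition of at least 50% at 8 µM in the primary screen; inactive = the rest.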

The compounds below were run against Protein Mdm4 (Homo sapiens) + E3 ubiquitin-protein ligase Mdm2 (Homo sapiens) (UniProt O15151+Q00987) (assay: inhibitors of human Mdm2-MdmX association, primary screen, cell-based, luminescence, split luciferase, SaOS-2, uHTS (AID 485346)). Conditions: SaOS-2 split-luciferase Mdm2/MdmX complementation, at 8 µM, stronger effect = higher value.
Protein Mdm4 (Homo sapiens) + E3 ubiquitin-protein ligase Mdm2 (Homo sapiens), sequence (O15151 whole entry, looked up): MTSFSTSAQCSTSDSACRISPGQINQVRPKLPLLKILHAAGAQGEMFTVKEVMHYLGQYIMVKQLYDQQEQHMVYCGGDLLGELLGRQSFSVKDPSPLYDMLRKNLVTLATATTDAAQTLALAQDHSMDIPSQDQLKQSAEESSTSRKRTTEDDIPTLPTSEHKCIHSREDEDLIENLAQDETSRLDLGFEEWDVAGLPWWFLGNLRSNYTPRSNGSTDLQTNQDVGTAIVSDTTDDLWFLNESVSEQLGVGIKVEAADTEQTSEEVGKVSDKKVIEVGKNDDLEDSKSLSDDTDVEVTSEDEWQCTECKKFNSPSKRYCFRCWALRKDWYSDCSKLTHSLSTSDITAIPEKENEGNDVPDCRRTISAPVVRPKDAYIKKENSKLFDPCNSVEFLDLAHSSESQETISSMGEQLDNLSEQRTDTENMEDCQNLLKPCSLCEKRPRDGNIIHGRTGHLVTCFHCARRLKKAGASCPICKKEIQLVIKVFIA
Protein Mdm4 (Homo sapiens) + E3 ubiquitin-protein ligase Mdm2 (Homo sapiens), sequence (Q00987 whole entry, looked up): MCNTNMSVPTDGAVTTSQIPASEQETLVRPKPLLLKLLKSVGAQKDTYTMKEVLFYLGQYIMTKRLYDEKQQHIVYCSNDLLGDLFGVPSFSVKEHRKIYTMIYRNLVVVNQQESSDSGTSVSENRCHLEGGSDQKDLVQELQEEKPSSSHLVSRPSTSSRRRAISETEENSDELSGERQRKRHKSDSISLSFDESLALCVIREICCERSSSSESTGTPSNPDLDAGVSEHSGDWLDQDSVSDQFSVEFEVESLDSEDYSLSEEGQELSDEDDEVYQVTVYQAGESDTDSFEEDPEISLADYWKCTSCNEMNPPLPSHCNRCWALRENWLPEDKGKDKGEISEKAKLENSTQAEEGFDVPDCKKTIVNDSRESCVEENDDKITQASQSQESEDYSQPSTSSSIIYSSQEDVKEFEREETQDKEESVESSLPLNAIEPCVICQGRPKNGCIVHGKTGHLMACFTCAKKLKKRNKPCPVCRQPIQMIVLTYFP
Work on `CCN(CC)S(=O)(=O)c1ccc2c3c(cccc13)C(=O)S2` yielded an inhibition of 39.8%. `Cn1c(=O)[nH]c(=O)c2c1nc(NCCCn1ccnc1)n2Cc1cccc(Br)c1` was tested, and the inhibition was 34.5%. `CCC1(C)NC(=O)N(CC(=O)N2CCN(c3cccc(Cl)c3)CC2)C1=O` (centres undefined) showed an inhibition of 13.3%. For `Cc1ccc(S(=O)(=O)N(CC(=O)N/N=C/c2ccc(F)cc2)c2cccc3cccnc23)cc1`, the inhibition was 4.5%. With `CCCCCCCCCCOC(=O)C[N+](C)(C)CC1CCCCC1O` (centres undefined) the inhibition was 23.5%. In the case of `N#Cc1c(NC(=O)CSc2nc3ccccc3c(=O)n2Cc2ccco2)sc2c1CCCC2`, the inhibition is reported as 54.1% (active). `Cc1ccc(Cn2nnc3c(=O)n(CC(=O)N4CCCCC4)cnc32)cc1` showed an inhibition of 8.92%. With `CN1CCN(c2ccccc2NC(=O)COc2ccc(C3CCCCC3)cc2)CC1` the inhibition was 51.3% (active). `Cc1nnc(N/N=C/C2CC=CCC2)[nH]c1=O` (centres undefined) was tested, and the inhibition was 12.6%. For `COc1ccc(C(=O)NC(=S)NNC(=O)CCc2ccccc2)cc1`, the inhibition was 58.1% (active). `O=C(O)c1cccc(NC(=O)c2cc(-c3cccc(Cl)c3)nc3ccccc23)c1` showed an inhibition of 0.449%. For `COC(=O)CCNc1ccc2c(c1)OCCO2`, the inhibition was 60.5% (active). With `COc1ccc(C2=NN(c3nc4ccccc4s3)C(=O)C2)cc1` the inhibition was 1.88%. With `CN(Cc1ccccc1)C(=O)c1cccc(C(=O)N(C)Cc2ccccc2)c1` the inhibition was -13.2%. `FC(F)(F)Oc1ccc(-c2cn3cccnc3n2)cc1` was tested, and the inhibition was -41.1%. With `COc1ccc(CNC(=O)C[C@H]2C[C@H](C(=O)N3CCOCC3)[C@@]3(C)c4[nH]c5cc(CCC(=O)N(C)C)ccc5c4CCN3C2=O)cc1OC` the inhibition was 49.5%. `O=C(Nc1cc(S(=O)(=O)Nc2ccc(Cl)cc2)ccc1O)c1ccc(F)cc1F` gave an inhibition of 6.95%. For `Cc1cccc(NS(=O)(=O)c2ccc(-c3cnc(C4CC4)o3)cc2)c1`, the inhibition was 65.1% (active). `O=S(=O)(NCc1cccnc1)c1ccc(Br)s1` showed an inhibition of 1%. `Cc1ccc(NC(=O)c2cccc(S(=O)(=O)N3CCCc4ccccc43)c2)nc1` gave an inhibition of 2.43%. For `O=C(CN1C(=O)CCS(=O)(=O)c2ccccc21)NCc1ccc(F)cc1`, the inhibition was 13.2%. For `COc1cccc(C2=CC(=O)C[C@H](c3ccc(F)cc3)C2)c1OC`, the inhibition was 11.8%. `COc1ccc(N2CCN(C(=O)CNS(=O)(=O)c3ccc(C)c(C)c3)CC2)cc1` gave an inhibition of -7.3%. Work on `O=C(CN1C(=O)NC(Cc2c[nH]c3ccccc23)C1=O)Nc1ccccc1C(F)(F)F` (centres undefined) yielded an inhibition of -9.67%. `COc1ccc(N2CCN(C(=O)CN3C(=O)COc4ccccc43)CC2)cc1` showed an inhibition of -8.57%. With `O=C(c1ccncc1)N1CCN(S(=O)(=O)c2cccc([N+](=O)[O-])c2)CC1` the inhibition was -3.71%. `COc1nc(N=C(N)N)nc2c(C)cccc12` gave an inhibition of 22.9%. `CC1O[C@@H](OC2C(O)C(C)O[C@H](OC(=O)[C@]34CCC(C)(C)C[C@H]3C3=CCC5[C@@]6(C)CC(O)C(O[C@@H]7OC(CO)C(O)[C@@H](O)[C@@H]7O)[C@@](C)(C(=O)O)C6CC[C@@]5(C)[C@]3(CO)CC4)C2O[C@H]2OC(C)[C@@H](O[C@@H]3OCC(O[C@@H]4OC(CO)C(O)[C@H](O)C4O)[C@@H](O)[C@@H]3O)[C@H](O)C2O)C(O)C(O)C1O` (some centres undefined) showed an inhibition of -20.6%. In the case of `Cc1cc(Nc2cc(N3CCN(C)CC3)nc(Sc3ccc(NC(=O)C4CC4)cc3)n2)n[nH]1`, the inhibition is reported as 88.2% (active). `COc1cccc(NC(=O)CSc2nnc(C3CCCCC3)n2N)c1` gave an inhibition of 18.3%. `O=[N+]([O-])c1ccccc1/C=C/CN1CCCC(CO)C1` (centres undefined) was tested, and the inhibition was 3.12%. Compound `Cc1ccc(/C=N/NC(=O)C2=NNC(c3ccccc3)(c3ccccc3)C2)c(O)c1` has an inhibition of 42.2%. `O=[N+]([O-])c1ccccc1/C=C/CN1CCC(O)CC1` was tested, and the inhibition was -3.09%. In the case of `CN(C(=O)c1cccc([N+](=O)[O-])c1)c1ccccc1C(=O)NCc1ccccc1`, the inhibition is reported as 10.9%. With `CCN(CC(=O)Nc1ccc(NC(C)=O)cc1)C(=O)C1CC(=O)N(Cc2ccc(C)cc2)C1` (centres undefined) the inhibition was -26.3%. `CCCCC(=O)N1CC2(C)CN(C(=O)CCCC)CC(C)(C1)C2=O` was tested, and the inhibition was -4.56%. Work on `CC(Oc1cccc(Cl)c1)C(=O)NC1CC(C)(C)NC(C)(C)C1` (centres undefined) yielded an inhibition of 12.5%. In the case of `Cc1noc(C)c1-c1ccc2ncnc(NC(C)c3ccco3)c2c1` (centres undefined), the inhibition is reported as 83.9% (active). `COc1ccc(C2CC(=O)Nc3sc(=N)c4c(N)c(C#N)c(N)nc4c32)cc1OC` (centres undefined) gave an inhibition of 19.8%. `CCn1c(CSCc2c(Cl)cccc2Cl)n[nH]c1=S` gave an inhibition of 7.91%. For `Cc1nc(C)c(C(=O)N(c2ccc(C)c(C)c2)C(C(=O)NCc2ccco2)c2ccccc2)s1` (centres undefined), the inhibition was -6.49%. `Cc1cc(C)c(S(=O)(=O)N2C=CC(C(F)(F)F)=NCC2)c(C)c1` gave an inhibition of 17.6%. `Cc1cc(NC(=O)CSc2nc3cc(Cl)ccc3c(=O)n2Cc2ccco2)no1` gave an inhibition of 40.1%. `COc1ccc([C@@H]2[C@@H]3C(=O)N(C(C)(C)C)C(=O)[C@@H]3[C@]3(Cc4ccccc4)C(=O)N(c4cccc(Br)c4)C(=O)N23)cc1` showed an inhibition of 37.8%. `CCN1/C(=C\c2ccc3ccccc3[n+]2CC)Sc2cc(C)ccc21` was tested, and the inhibition was 77.1% (active). `CC(NC(=O)c1cccc(S(=O)(=O)N2CCc3ccccc3C2)c1)c1ccco1` (centres undefined) gave an inhibition of 3.48%. For `COC(=O)c1cccc(N(CC(=O)NCC2CCCO2)C(=O)CCC(=O)Nc2cc(C)on2)c1` (centres undefined), the inhibition was 5.29%. Compound `O=C(NC1(C(F)(F)F)NC(=O)N(C2CCCCC2)C1=O)c1ccco1` (centres undefined) has an inhibition of 1.56%. `Cc1ccsc1C(=O)OCC(=O)c1cc(C)n(CC2CCCO2)c1C` (centres undefined) was tested, and the inhibition was 94.1% (active). In the case of `Fc1ccccc1-c1cc2cc3c(cc2cn1)OCO3`, the inhibition is reported as -231%. `O=C(Cn1ccc2cc(S(=O)(=O)N3CCCC3)ccc21)NCc1ccccc1` was tested, and the inhibition was 12.6%. `c1csc(-c2nnc(COc3ccc4c(c3)OCO4)o2)c1` gave an inhibition of -40.3%. In the case of `O=C(NC(Nc1nc2ccc([N+](=O)[O-])cc2s1)(C(F)(F)F)C(F)(F)F)c1ccccc1`, the inhibition is reported as 99.3% (active). With `O=C(N/N=C/c1sc(N2CCCCC2)nc1-c1cccs1)c1cccnc1` the inhibition was 57.4% (active). Compound `C[C@@H]1CN([C@@H](C)CO)C(=O)c2cccc(NS(=O)(=O)c3ccc(F)cc3)c2O[C@H]1CN(C)C(=O)NC1CCCCC1` has an inhibition of -2.62%. `Cc1cc(C)cc(NC(=O)C(c2ccccc2)N2CCN(CC(=O)N3CCCC3)CC2)c1` (centres undefined) gave an inhibition of 24%. For `c1ccc2c(c1)CSc1sccc1C2=C1CCNCC1`, the inhibition was 78.5% (active). In the case of `OCC1(CCOc2ccccc2)CCN(Cc2cn[nH]c2-c2ccccc2)CC1`, the inhibition is reported as 12.6%. With `O=C1CC(N2CCN(C(c3ccccc3)c3ccccc3)CC2)C(=O)N1` (centres undefined) the inhibition was 28.3%.
